The record followed here is PubChem BioAssay (NCI).

This is part of a sample that, as a whole, favours compounds with a hit. Of some 83,000 tested, about 20% had one in any assay.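 The endpoint reported here, percent growth, reads 100 for growth as untreated, 0 for no net growth and -100 for all cells dead.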 Active and inactive are the calls of the source. Rule for the calls: active = growth percent below 10; inactive = the rest.

The subject of one assay is SN12C renal. Briefly: NCI-60 one-dose screen, 48 h (100 = growth as untreated, 0 = no growth, -100 = all killed). The note with it: 1 µM.
With `CC/C(=C(/c1ccc(O)cc1)c1ccc(OCCN(C)C(=O)COCCOCCNC(=O)c2ccc3c(c2)CN([C@@H]2CCC(=O)NC2=O)C3=O)cc1)c1ccccc1`, the growth was 96% (inactive).

On to `CC/C(=C(/c1ccc(O)cc1)c1ccc(OCCN(C)C(=O)CCOCCNC(=O)Cc2ccc3c(c2)CN([C@@H]2CCC(=O)NC2=O)C3=O)cc1)c1ccccc1`, for which the growth was 89% (inactive).

With `CC/C(=C(/c1ccc(O)cc1)c1ccc(OCCN(C)C(=O)COCCOCCNC(=O)Cc2ccc3c(c2)CN([C@@H]2CCC(=O)NC2=O)C3=O)cc1)c1ccccc1`, the growth was 88.7% (inactive).

In the case of `CC/C(=C(\c1ccc(O)cc1)c1ccc(OCCNC)cc1)c1ccccc1`, the growth is 101% (inactive).

As for `CC/C(=C(\c1ccc(O)cc1)c1ccc(OCCN(C)C(=O)CCOCCNC(=O)c2ccc3c(c2)CN([C@@H]2CCC(=O)NC2=O)C3=O)cc1)c1ccccc1`, the growth is 91.3% (inactive).

As to `CC/C(=C(\c1ccc(O)cc1)c1ccc(OCCN(C)C(=O)COCCNC(=O)Cc2ccc3c(c2)CN([C@@H]2CCC(=O)NC2=O)C3=O)cc1)c1ccccc1`, the growth was 73.9% (inactive).

Still in this assay, the particulars now being: 10 µM.
For the molecule `CC/C(=C(/c1ccc(O)cc1)c1ccc(OCCN(C)C(=O)COCCOCCNC(=O)c2ccc3c(c2)CN([C@@H]2CCC(=O)NC2=O)C3=O)cc1)c1ccccc1`, the growth was 85% (inactive).

As to `CC/C(=C(/c1ccc(O)cc1)c1ccc(OCCN(C)C(=O)CCOCCNC(=O)Cc2ccc3c(c2)CN([C@@H]2CCC(=O)NC2=O)C3=O)cc1)c1ccccc1`, the growth was 78% (inactive).

`CC/C(=C(/c1ccc(O)cc1)c1ccc(OCCN(C)C(=O)COCCOCCNC(=O)Cc2ccc3c(c2)CN([C@@H]2CCC(=O)NC2=O)C3=O)cc1)c1ccccc1`: the growth is 53.5% (inactive).

With `CC/C(=C(\c1ccc(O)cc1)c1ccc(OCCNC)cc1)c1ccccc1`, the growth was 73.8% (inactive).

As for `CC/C(=C(\c1ccc(O)cc1)c1ccc(OCCN(C)C(=O)CCOCCNC(=O)c2ccc3c(c2)CN([C@@H]2CCC(=O)NC2=O)C3=O)cc1)c1ccccc1`, the growth was 95.7% (inactive).

Take `CC/C(=C(\c1ccc(O)cc1)c1ccc(OCCN(C)C(=O)COCCNC(=O)Cc2ccc3c(c2)CN([C@@H]2CCC(=O)NC2=O)C3=O)cc1)c1ccccc1`: the growth is 38.1% (inactive).

The assay is the same for the next values; noted with them: 10 µM unless noted.
With `O=C(Nc1ccc(S(=O)(=O)N2CCCCC2)cc1)C(Cl)Cl`, the growth was 112% (inactive).

Take `O=C(c1ccc(Cl)cc1)C1[C@H](c2ccccc2Cl)[C@@H](c2ccccc2)NC12C(=O)Nc1ccccc12` (stereo partly drawn): the growth is -89.1% (active).

Regarding `O=C(c1ccc(O)cc1)C1[C@H](c2ccc(Cl)cc2)[C@@H](c2ccccc2)NC12C(=O)Nc1ccccc12` (stereo partly drawn), the growth was -83.8% (active).

On to `Cc1ccc2nc(SCc3ccccc3F)n(-c3ccccc3)c(=O)c2c1`, for which the growth was 90.6% (inactive).

Turning to `CCCCNc1ccc2c3c(cccc13)C(=O)N(NCC(O)COc1ccc3c(C)cc(=O)oc3c1)C2=O` (stereo not drawn), the growth was 94.5% (inactive).

Take `c1n[nH]cc1-c1nc2ccc3[nH]ncc3c2c2c1CC1(CC2)COC1`: the growth was 38.9% (inactive).

`CCN1CCN(Cc2ccc(C(=O)Nc3cccc(Nc4ccc5c(OC)cccc5n4)c3)cc2C(F)(F)F)CC1`: the growth was -90.5% (active).

Regarding `O=C(NN1C(=O)/C(=C/C=C/c2ccc([N+](=O)[O-])o2)SC1=S)c1ccc([N+](=O)[O-])cc1`, the growth is -99.9% (active).

`C=CCn1c(O)c(N=Nc2nc(-c3cc4ccccc4oc3=O)cs2)c2ccccc21`: the growth was 90.7% (inactive).

As to `CCCCCCCCCCCCCCCCCC(=O)Nc1ccc(OC)cc1`, the growth was 99.7% (inactive).

`Cn1cc(-c2cc(N)n3nc(-c4c[nH]c5ccc(Cl)cc45)cc3n2)c2cc(Br)cnc21`: the growth was 42.5% (inactive).

Take `COC(=O)c1ccc(-c2c(-c3ccccc3)c(F)c3oc(C(=O)OC)c(N)c3c2-c2ccccc2)cc1`: the growth is 98.1% (inactive).

Turning to `COc1ccc(-c2nc3ccccc3n2CC(=O)N=Nc2c(O)[nH]c3ccc(Br)cc23)cc1`, the growth is 97% (inactive).

For `O=C(N/N=C/c1c[nH]c2ccccc12)Nc1ccccc1Cl`, the growth was 0.991% (active).

For `COc1ccc(CCC2NCCc3c(Br)c4c(c(OC)c32)OCO4)cc1` (stereo not drawn), the growth was 13.2% (inactive).

As to `CN(C)c1nc(NCCNS(=O)(=O)c2ccc(C(=O)/C=C/c3ccc(Cl)cc3)cc2)nc(N2CCOCC2)n1`, the growth was 53.4% (inactive).

In the case of `COc1ccccc1NC(=O)N/N=C/c1c[nH]c2ccccc12`, the growth is 23.2% (inactive).

In the case of `O=C1/C(=C/c2cnc(-c3ccccc3)s2)SC(=S)N1Cc1ccc2c(c1)OCO2`, the growth was 72.9% (inactive).

Take `N#CC1=C(c2cccs2)Nc2c(c(-c3ccccc3)nn2-c2ccccc2)C12C(=O)Nc1ccccc12` (stereo not drawn): the growth was 55.3% (inactive).

`COc1ccc2[nH]c(=O)cc(-n3ncc(C(=O)/C=C/c4cc(OC)c(OC)c(OC)c4)c3C)c2c1`: the growth is 7.21% (active).

On to `C[C@H](NC(=O)c1ccc2c(-c3ccc(C(F)(F)F)cc3)cccc2c1)c1ccccn1`, for which the growth is 42% (inactive).

In the case of `Cn1cc(Nc2ncnc(-c3ccc(N4CCCC4)c(C#N)c3)n2)cn1`, the growth is 70.7% (inactive).

On to `CCCCCCCCc1cccc(CC(=O)Nc2ccc(C)cc2C(=O)O)c1`, for which the growth is 51% [25 µM] (inactive).

`O=C1CCC(N2C(=O)c3cccc(NCCCCCC(=O)N4CCN(c5ccc6nc7c(nc6c5C(F)(F)F)C(=O)c5ncccc5C7=O)CC4)c3C2=O)C(=O)N1` (stereo not drawn): the growth was -79.6% (active).

For `CN1C(=O)/C(=C\C(=O)c2cc3ccccc3oc2=O)c2ccccc21`, the growth was 66.3% (inactive).

Turning to `Cc1ccc2nc(NC(=O)Nc3cccc(Cl)c3)sc2c1`, the growth was 103% (inactive).

On to `O=C1Nc2ccccc2/C1=C\c1ccc(OCC(=O)c2ccc(Br)cc2)cc1`, for which the growth was 62.7% (inactive).

For the molecule `COc1ccc2[nH]cc(-c3cc(N)n4nc(-c5c[nH]c6ccccc56)cc4n3)c2c1`, the growth was 49.1% (inactive).

For the molecule `Cn1cc(-c2cc(N)n3nc(-c4c[nH]c5ccc(Cl)cc45)cc3n2)c2cccnc21`, the growth was -80% (active).

Consider `Cc1ccc(-c2cc(C(=O)N=Nc3c(O)[nH]c4ccc(F)cc34)c3ccccc3n2)cc1`, for which the growth was 18.1% (inactive).

With `O=C(NN1C(=O)/C(=C/C=C/c2ccc([N+](=O)[O-])o2)SC1=S)c1ccncc1`, the growth was -99.9% (active).
